From PubChem BioAssay
Inconclusive results are not listed. A number with no mark means an inactive call. Activity calls are given as the source filed them.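 Rule for the calls: active = cell viability at or below a set limit in both duplicate runs, the limit being the all-compound median minus 4 SD (cut at about 23% in these data, passing the limit was not always enough); inconclusive = no clear call, values can overlap the other calls; inactive = the rest.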

Assay: viability of HCT116 without oncogenic beta-catenin – human colon tumor cells, pilot screen (AID 823);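 note: 0% = wells killed by 20 µM Hyamine and 100% = untreated DMSO cell wells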
Details: HCT116 beta-catenin knockout viability, CellTiter-Glo, 60 h; at 10 µM; hits give low values
With `CCOC(=O)Cn1c(=O)oc2cc(S(=O)(=O)NCc3ccccn3)ccc21` the viability was 105%.
Compound `CCOC(=O)C1C(C)N=C2SCC(=O)N2C1c1cccc(Br)c1` (stereo unspecified) has a viability of 86.4%.
In the case of `CN1CCN(c2cc3c(c4c2[nH]c2ccccc24)C(=O)CC(C)(C)C3)CC1`, the viability is reported as 1.73% (active).
With `Cc1cc(/C=N/n2cnnc2)c(C)n1-c1ccc(C(=O)O)cc1` the viability was 102%.
Compound `O=C(CSc1cn(Cc2ccccc2)c2ccccc12)Nc1nccs1` has a viability of 88.8%.
Work on `CCOC(=O)CN1Cc2cccc(C(=O)O)c2C1=O` yielded a viability of 95.6%.
`CCOC(=O)C1CCCN(C(=O)c2ccc(CNc3c(N4CCC(C)CC4)c(=O)c3=O)cc2)C1` (stereo unspecified) showed a viability of 102%.
With `O=C1C(Cl)=C(N2CCCCCC2)C(=O)N1c1ccccc1` the viability was 91.3%.
Compound `O=C(Nc1c(C(=O)O)oc2ccc(Br)cc12)c1ccccc1` has a viability of 101%.
`CC1(C)CC(=O)C2(CC3=C(CC(C)(C)CC3=O)O2)C(=O)C1` showed a viability of 94.7%.
`CCCn1nc(NC(=O)CC(C)C)c2cc3ccccc3nc21` showed a viability of 87.5%.
For `Cc1ccc(C2=[N+]([O-])C3(CCCCC/C3=N\O)N(O)C2(C)C)o1` (stereo unspecified), the viability was 99%.
In the case of `COc1ccc(-c2nc(CS(=O)CC(=O)NCC3CCCO3)c(C)o2)cc1` (stereo unspecified), the viability is reported as 97.8%.
In the case of `CN(C(=O)c1ccc2c(c1)OCO2)C1(C(=O)NC2CCCCC2)CCCCC1`, the viability is reported as 90.6%.
`CCn1c(=O)cc(OCC(=O)N2CCc3ccccc32)c2ccccc21` gave a viability of 96.1%.
Work on `Cn1c(=O)[nH]c(=O)c2[nH]c(CN3CCN(Cc4ccccc4)CC3)nc21` yielded a viability of 104%.
